Compound activity as filed in PubChem.
CYP2C19 inhib – human CYP2C19 inhibition. P33261. CYP2C19 Supersomes, luciferin-H EGE luminescence, 30 min. inhibition, % at 5 µM. 96,000 compounds, 21% hits. AID 778;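 active means CYP2C19 inhibition above a set limit at 5 µM in the primary screen, cut at about 50% in these data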;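 further: plate controls were negative control wells for no effect and 2.5 mM tranylcypromine positive control for full effect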
Target sequence (P33261 whole entry, looked up): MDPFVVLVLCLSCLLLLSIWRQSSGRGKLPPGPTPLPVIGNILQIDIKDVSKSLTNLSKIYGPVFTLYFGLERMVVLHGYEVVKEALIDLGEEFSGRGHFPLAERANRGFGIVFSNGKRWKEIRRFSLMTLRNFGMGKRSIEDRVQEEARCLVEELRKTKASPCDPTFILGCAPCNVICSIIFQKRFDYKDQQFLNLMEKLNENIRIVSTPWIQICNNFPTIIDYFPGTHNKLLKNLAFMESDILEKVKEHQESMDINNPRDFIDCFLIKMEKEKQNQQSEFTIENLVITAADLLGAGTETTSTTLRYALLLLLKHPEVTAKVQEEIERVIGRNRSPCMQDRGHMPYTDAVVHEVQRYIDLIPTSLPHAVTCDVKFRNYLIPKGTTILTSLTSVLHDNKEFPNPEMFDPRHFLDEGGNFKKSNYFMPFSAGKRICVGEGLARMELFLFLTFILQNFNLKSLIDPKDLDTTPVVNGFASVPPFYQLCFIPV
PostGolgi yeast – growth inhibition of a yeast mutant, post-Golgi transport screen; post-Golgi transport phenotypic cell assay; inhibition, % at 10 µM; 98,000 compounds, 0.9% hits;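 further: yeast cells grown in 1536-well plates; yeast grown about 18 h at 30C before absorbance read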
CYP2C19 activ – activators of human cytochrome P450 2C19 | recombinant CYP2C19, luciferin-H EGE luminescence; stronger effect = higher value; 0 = fully inhibited enzyme, 1 = untreated enzyme | P33261 | activation factor at 5 µM | AID 1025 | 96,000 tested, under 10 active;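 active means activation factor of at least 2 at 5 µM in the primary screen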;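 further: 0 = wells with 2.5 mM tranylcypromine and 1 = vehicle-only wells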
PostGolgi ctrl – inhibits growth of the yeast control strain; 98,000 compounds, 5% hits; inhibition, % at 10 µM; efflux-deficient yeast background strain, growth absorbance A615, 16 h
CYP2C9 inhib – blocks human cytochrome P450 2C9 | inhibition, % at 5 µM | 96,000 compounds, 20% hits | CYP2C9 Supersomes, luciferin-H conversion, luminescence;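 active means blocking of liver enzyme CYP2C9 beyond about 50% at 5 µM, limit read from the data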
CYP2C9 act – CYP2C9 (human) activation. 96,000 compounds, 1.4% hits. recombinant CYP2C9, luciferin-H conversion, luminescence; stronger effect = higher value; factor 1 = untreated enzyme, 0 = blocked. P11712. activation factor at 5 µM;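 active means activation factor of 2 or more for CYP2C9 at a 5 µM dose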;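 further: 0 = sulfaphenazole-blocked wells and 1 = vehicle-only wells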
Active calls of the source: *; / = not tested or not shown. An excerpt weighted towards active compounds, which were near 32% of everything screened. Unless noted, no stated cut-off is given here; in the data, active means inhibition above about 30%; inactive means the rest.

SMILES | CYP2C19 inhib | PostGolgi yeast | CYP2C19 activ | PostGolgi ctrl | CYP2C9 inhib | CYP2C9 act
CCC(CC)C1C(C#N)=C(N)Oc2cc(C)oc(=O)c21 (configuration not stated) | 96* | -14 | 0 | 2 | 72* | 0.3
CCC(CC)C(=O)Nc1nnc(SCC(=O)N2CCN(c3ccccc3OC)CC2)s1 | 50* | 5 | 0.5 | -3 | 73* | 0.3
COc1ccc(-c2oc(/N=C/N3CCOCC3)c(C#N)c2-c2ccc(OC)cc2)cc1 | 64* | 10 | 0.4 | 9 | 90* | 0.1
O=C1NC2(CCCCCC2)Cc2ccccc21 | 44 | 4 | 0.6 | 8 | -12 | 1.1
COc1ccc(Cl)cc1NC(=O)CSc1nnc(COc2ccccc2)n1C | 55* | 5 | 0.5 | 22 | -76 | 1.8
C/C(N)=C(/C#N)C(=O)COC(=O)COc1ccc(Cl)cc1C | 21 | 1 | 0.8 | 5 | 4 | 1
CN(CC(=O)N1CCc2ccccc21)S(=O)(=O)c1cccc2cccnc12 | 18 | -5 | 0.8 | 13 | -12 | 1.1
COC(=O)Nc1ccc(S(=O)(=O)N(CCO)CCO)cc1 | 1 | 16 | 1 | 0 | 12 | 0.9
CCn1c(CSCc2ccc(F)cc2)nnc1SCC(=O)N1CCN(c2ccccc2)CC1 | 80* | 17 | 0.2 | 21 | 58* | 0.4
CSc1ccccc1C(=O)Nc1cccc(N(C)S(C)(=O)=O)c1 | 27 | 4 | 0.7 | 2 | 34 | 0.7
COC(=O)C(NC(C)=O)(Nc1ccccc1)C(=O)OC | 5 | -3 | 0.9 | 19 | -3 | 1
CC1=C(C(=O)OCC2CCCO2)C(c2ccncc2)C2=C(CCCC2=O)N1 (configuration not stated) | 75* | -1 | 0.2 | 9 | 48 | 0.5
CCSc1nnc(NC(=O)CSc2nccn2-c2cc(C)cc(C)c2)s1 | 18 | 4 | 0.8 | 19 | 50* | 0.5
c1ccc(-n2ncc3c(NCc4cccnc4)ncnc32)cc1 | 16 | 7 | 0.8 | 10 | 69* | 0.3
Cc1cc(C(=O)NCCN2CCN(c3cccc(Cl)c3)CC2)n(-c2ccccc2)n1 | 10 | -2 | 0.9 | -4 | 12 | 0.9
CSc1ccc(/C=N/NC(=O)c2cccc(O)c2)cc1 | 38 | 14 | 0.6 | 1 | 25 | 0.8
Cc1[nH]c2ccccc2c1/C=C(\C#N)S(=O)(=O)c1ccccc1 | 20 | 10 | 0.8 | 0 | 67* | 0.3
CCOc1ccccc1N1CCN(C(=O)c2cc3c(s2)CCC3)CC1 | 10 | 17 | 0.9 | 40* | 45 | 0.6
CCc1nnc(NC(=O)CSc2nnc(-c3ccccc3OC)n2-c2ccccc2)s1 | / | -1 | / | 13 | / | /
O=C(NCCCCCCNC(=O)OC1CCS(=O)(=O)C1)OC1CCS(=O)(=O)C1 (configuration not stated) | 4 | -1 | 1 | 10 | 1 | 1
O=C(c1ccc2c(c1)OCCO2)N1CCCCC1 | 12 | 9 | 0.9 | 16 | -2 | 1
COc1ccc(NCCNc2ccc(OC)cc2)cc1 | 56* | -2 | 0.4 | 2 | 12 | 0.9
COCC(=O)N(Cc1ccco1)c1nnc(C2CCOC2)s1 (configuration not stated) | -12 | 6 | 1.1 | 0 | -13 | 1.1
CC1Cc2ccccc2N1Cc1nc2cc(Cl)ccc2c(=O)[nH]1 (configuration not stated) | 57* | -14 | 0.4 | 10 | 80* | 0.2
NC/C(=N\O)c1ccc(Cl)cc1Cl | 80* | -5 | 0.2 | 1 | 52* | 0.5
SMILES | CYP2C19 inhib | PostGolgi yeast | CYP2C19 activ | PostGolgi ctrl | CYP2C9 inhib | CYP2C9 act
O=C1c2ccccc2C(=O)N1CNc1ccccc1 | -4 | -3 | 1 | 7 | 3 | 1
O=C(Nc1nnc(SCc2ccccc2Cl)s1)C1COc2ccccc2O1 (configuration not stated) | 10 | -4 | 0.9 | 13 | 55* | 0.5
COc1cc(OC)cc(C(=O)N2CCN(Cc3ccccc3C(F)(F)F)CC2)c1 | 78* | -5 | 0.2 | 13 | 30 | 0.7
COc1ccccc1Cn1nnc2c(=O)[nH]c(C3CCN(C(=O)c4ccc(C)cc4)CC3)nc21 | 32 | -1 | 0.7 | 6 | 66* | 0.3
NC(=O)NC(c1ccccc1)c1ccccc1F (configuration not stated) | 72* | -4 | 0.3 | 9 | 6 | 0.9
COc1ccc(C2CC(=O)Nc3ccccc3S2(=O)=O)cc1OC (configuration not stated) | 40 | 2 | 0.6 | 9 | -4 | 1
O=C(COc1ccc(/C=N/NS(=O)(=O)c2ccccc2)cc1)NCc1ccccc1 | -4 | -19 | 1 | 7 | 17 | 0.8
